# Compound activity as filed in PubChem.
# Pf Dd2 growth = blocks in vitro growth of P. falciparum Dd2; AID 1347417; Potency, µM (doses to about 28.9 µM), for the others: top-dose activity, negative = inhibition, hits mostly inhibitors; 120,000 tested, 4.3% active; P. falciparum Dd2 growth, SYBR Green, 72 h; active = well fitted inhibition curve with a large enough effect;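 note: plate controls were DMSO vehicle for no effect and reference drug for full effect; nearly all actives have a fitted effect of over 65% in size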
#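 Readout: SYBR Green fluorescence, 485 nm excitation, 535 nm emission, after ~16 h lysis at 37C. Before that, Dd2-infected red cells (2.5% hematocrit) grew 72 h with compound, 29 uM top final concentration.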
# * hit, by the source's call; i = inactive; [ ] = dose if it differs, or a comment. Shown is part of a subset that was picked to be rich in hits. Potency is the fitted concentration of half-maximal effect.
SMILES,Pf Dd2 growth
O=C(NC1CCCC1)N1CCC2(CC1)CC(N(Cc1ccc(F)cc1)C1CC1)CCO2 (configuration not stated),4.5µM*
COc1cccc(CNC(=O)N(C)C2CCc3nn(CC4CC4)c(=O)n3CC2)c1 (configuration not stated),-9%
CC(C)CCN1CCC2(CC1)Cc1ccccc1NC2=O,-5%[44.1 µM]
Cc1cccc(C)c1-c1nc(C(=O)NC(C)C)n2ccccc12,13µM*
Cc1ccc(C(=O)NCC(=O)OCc2cc(=O)n3nc(C4CC4)sc3n2)cc1,13%
CC(=O)N1CCCC1c1nc(C2CN(C(=O)c3ccsc3)C2)no1 (configuration not stated),-19%
O=C(Cc1ccsc1)NC1CCN(c2cc(C(F)(F)F)ncn2)CC1,0%
COc1ccc(C(=O)N2CCC3(CC2)COc2ccccc2CN3)cc1,1.4µM*
Cc1c2cnn(CC(=O)NCc3ccc(F)cc3)c(=O)c2c(C)n1Cc1ccccc1F,-1%
CC1(c2noc(-c3ccccn3)n2)CCN(C(=O)C2CCN(C(=O)c3ccc(=O)[nH]c3)CC2)CC1,15%
O=C(NC1CCCCC1)C1CN(C(=O)c2ccc(F)c(F)c2)CC12CCOCC2 (configuration not stated),-9%
CCCNC(=O)O[C@@H]1CC[C@]2(C)C(CC[C@@H](O)[C@H]2CC(=O)NCc2ccc(F)cc2)[C@]1(C)CO (some centres not stated),i
CC(=O)c1cc(CN2CCC(CO)(Cc3ccccc3Cl)CC2)cs1,-11%
CC(C)n1c(C2CCN(C(=O)c3cn[nH]c3-c3ccc(F)cc3)CC2)nn(C)c1=O,16%
CCOc1ccc(NC(=O)c2ccc3c(c2)N(CC)C2CCCCN2C3=O)cc1 (configuration not stated),5µM*
CCOC(=O)c1ccccc1NC(=O)c1cc2ccc3cccnc3c2[nH]1,-14%
Cc1ccc(C(=O)N2CC(C)(C)[C@@](C)(O)C2)cc1N1CCNC1=O,0%
Cc1ccc(C)c(CN2C(=O)C(=O)c3ccccc32)c1,-23%
Cc1ccc(CSC2=Nc3ccccc3C3=NC(CC(=O)NCc4cccs4)C(=O)N23)cc1 (configuration not stated),3.2µM*
COc1ccc2cc(CN3CCCC(C#N)C3)c(-c3cccs3)nc2c1 (configuration not stated),-17%
O=C1NCc2ccccc2CC12CCN(Cc1cc(F)ccc1F)CC2,0%
Cc1cc(C)n(CCNC(=O)c2ccccc2OC2CCN(S(C)(=O)=O)CC2)n1,-35%
COc1ccc(NC(=O)CC2C(=O)N(c3ccc(F)cc3)C(=O)N2CCc2sccc2C)cc1 (configuration not stated),-10%
COC(=O)CN1C(=O)[C@@H]2C[C@@H](O)CN2C2(CN(Cc3ccccc3F)C2)C1=O,0%[44.1 µM]
CCCC(=O)N1CCc2cc(OC)c(OC)cc2C1COc1ccccc1OC (configuration not stated),13µM*
SMILES,Pf Dd2 growth
c1ccc(Oc2cc3c(cn2)NCCN(Cc2ccsc2)C3)cc1,-4%[44.1 µM]
OCC#Cc1ccc(CN2CCC3(CCNCC3)C2)cc1,2%
Cc1cccc(NC(=O)Cn2nnc(C(=O)Nc3ccc(F)c(Cl)c3)c2N)c1,31%
CCc1ccc2oc(C(=O)Nc3nc(-c4ccccc4)ns3)c(C)c2c1,31%
COc1ccccc1CNC(=O)c1cc2cccc3c2n1CCS3,41%
CNC(=O)N1CCC(C2CCN(C(=O)c3cccc(C#N)c3)C2)CC1 (configuration not stated),-3%
Cc1c(CC(=O)N2CCOCC2)c2c(n1Cc1ccc(F)cc1)CCCC2=O,-3%
O=C1[C@H]2CN(Cc3c[nH]c4ccccc34)C[C@H]2C(=O)N1CCc1ccccc1,-1%
O=C(CC1(O)C(=O)N(CCc2ccccc2)c2ccc(Br)cc21)c1ccccc1O (configuration not stated),10µM*
CC(C)c1ccc2occ(CC(=O)N(Cc3ccc(F)cc3)C3CCS(=O)(=O)C3)c2c1 (configuration not stated),i
Cc1ccc2nc(-c3ccc(Cl)c(NC(=O)c4ccc(Br)o4)c3)oc2c1,25%
CS(=O)(=O)c1ccc(O[C@H]2COCCN(Cc3cccc4c3OCO4)C2)cc1,i
C=CCOc1cccc(C(=O)N2C[C@H](N)C[C@H]2C(=O)NC(C)C)c1,25%
Cc1cccn2c(=O)c(C(=O)N3CCN(c4ccccc4F)CC3)cnc12,-26%
FC(F)(F)Oc1cccc(CN2CCNc3cc(Nc4cccnc4)ncc3C2)c1,5µM*
Cn1ncc(C(=O)N2CCN(c3ccc(F)cc3)CC2)c1C1CCN(C(=O)OC(C)(C)C)CC1,i
NC(=O)C1CCN(c2ncncc2-c2nc(-c3ccccc3)no2)CC1,-21%
Cc1ccc(NC(=O)Cn2c(CCC(=O)O)ccc2-c2cccs2)cc1Cl,-3%
Cc1ccc(OCC(=O)Nc2ccc3nc(SCC(=O)N4CCc5ccccc54)sc3c2)cc1,-13%
COc1ccc(/C=C/c2ccc3c(c2)C(=O)N2C[C@@H](NC(=O)CC(C)(C)CC(=O)O)C[C@H]2C(=O)N3)cc1,14µM*
CN(Cc1ccccc1)C(=O)CC1CCNC1 (configuration not stated),i
